We go through 8 compounds from PubChem BioAssay (NCI).

Some test systems named below: SK-MEL-2 melanoma; EKVX NSCLC; SN12C renal; UO-31 renal; TK-10 renal; ACHN renal; CAKI-1 renal; A498 renal; CCRF-CEM leukemia; MOLT-4 leukemia; RPMI-8226 leukemia; OVCAR-8 ovarian; OVCAR-5 ovarian; OVCAR-4 ovarian; SK-OV-3 ovarian; IGROV1 ovarian; OVCAR-3 ovarian; HS 578T breast; NCI/ADR-RES ovarian.
Common to all, as to assay: NCI-60 one-dose screen, 48 h (100 = growth as untreated, 0 = no growth, -100 = all killed)
Holding throughout (settings): 10 µM unless noted

About 83,000 compounds went through this panel and 20% of them were active in at least one assay; those are over-represented in the sample as a whole.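 Compound tested at a single concentration for 48 hours in 96-well plates; a percent growth value below 10 was scored as active.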 Values without a mark were called inactive. The source made the active and inactive calls.

On to `COc1ccc(C(=NN=C(N)N)c2ccc(OC)cc2)cc1`, for which the growth with SK-MEL-2 melanoma is 32.3%; in the assay with EKVX NSCLC, 81.9%; with SN12C renal it was 49.9%; with UO-31 renal, 62.4%; in the assay on TK-10 renal it was 40.1%; in the assay with ACHN renal, 37.6%. In addition, the growth in the assay with CAKI-1 renal is 73.4%; with A498 renal, 66.7%; with CCRF-CEM leukemia, 60%; with MOLT-4 leukemia it was 40%; with RPMI-8226 leukemia, 49.4%; with OVCAR-8 ovarian, 56.7%. The growth was 69.1% in the assay with OVCAR-5 ovarian; 39.3% in the assay on OVCAR-4 ovarian; 11% in the assay on SK-OV-3 ovarian; 36.3% in the assay on IGROV1 ovarian; 17% in the assay with OVCAR-3 ovarian; 65% in the assay with HS 578T breast. Further, the growth with NCI/ADR-RES ovarian was 83.5%.
In the case of `CC1=NOC(=O)/C1=C\c1ccc(O)cc1`, the growth in the assay on SK-MEL-2 melanoma is 113%; in the assay with EKVX NSCLC, 104%; with SN12C renal, 101%; in the assay with UO-31 renal it was 85.7%; with TK-10 renal, 102%; with ACHN renal, 101%. In addition, the growth is 95.4% with CAKI-1 renal; 86.7% in the assay with A498 renal; 94.1% with CCRF-CEM leukemia; 102% with MOLT-4 leukemia; 109% with RPMI-8226 leukemia; 98.3% in the assay with OVCAR-8 ovarian. Also, the growth in the assay on OVCAR-5 ovarian is 99.8%; in the assay on OVCAR-4 ovarian it was 106%; in the assay with SK-OV-3 ovarian, 103%; in the assay with IGROV1 ovarian, 104%; in the assay on OVCAR-3 ovarian, 103%; with HS 578T breast, 98.3%. For the same compound, in the assay with NCI/ADR-RES ovarian, the growth is 106%.
On to `Cc1c(C(=O)OC(=NC2CCCCC2)NC2CCCCC2)sc2c1c(=O)nc1c(C#N)n[nH]n12`, for which the growth was 93.6% with SK-MEL-2 melanoma; 109% in the assay with EKVX NSCLC; 117% in the assay with SN12C renal; 79.6% with UO-31 renal; 117% in the assay with TK-10 renal; 106% in the assay on ACHN renal. For the same compound, the growth in the assay on CAKI-1 renal was 101%; in the assay on A498 renal it was 119%; with CCRF-CEM leukemia it was 300%; in the assay with MOLT-4 leukemia it was 99.7%; with RPMI-8226 leukemia, 137%; with OVCAR-8 ovarian it was 104%. In addition, the growth was 75.8% in the assay with OVCAR-5 ovarian; 105% in the assay on OVCAR-4 ovarian; 106% in the assay with SK-OV-3 ovarian; 84.6% in the assay with IGROV1 ovarian; 105% in the assay on OVCAR-3 ovarian; 104% in the assay on HS 578T breast. For the same compound, the growth in the assay on NCI/ADR-RES ovarian is 106%.
As to `O=C1NC(=Nc2ccc(Cl)cc2)S/C1=C\c1cn(-c2ccccc2)nc1-c1ccccc1`, the growth was 103% in the assay with SK-MEL-2 melanoma; 85.3% in the assay on EKVX NSCLC; 79.3% in the assay on SN12C renal; 87.2% in the assay with UO-31 renal; 60.9% in the assay with TK-10 renal; 91.9% in the assay on ACHN renal. Also, the growth with CAKI-1 renal is 94.7%; in the assay with A498 renal, 79.7%; in the assay with CCRF-CEM leukemia it was 60.6%; with MOLT-4 leukemia, 81.7%; with RPMI-8226 leukemia it was 83.3%; with OVCAR-8 ovarian it was 75.1%. Further, the growth in the assay with OVCAR-5 ovarian is 98.6%; in the assay with OVCAR-4 ovarian, 0.154% (active); in the assay on SK-OV-3 ovarian, 104%; in the assay on IGROV1 ovarian, 79.7%; in the assay with OVCAR-3 ovarian, 89.2%; with NCI/ADR-RES ovarian, 91.6%.
`COCN1CCC2N(COC)CCC3N(COC)CCC1N23` (stereo not drawn): the growth in the assay with SK-MEL-2 melanoma was 107%; in the assay on EKVX NSCLC, 108%; in the assay with SN12C renal, 89.6%; with UO-31 renal, 107%; in the assay with TK-10 renal, 113%; in the assay on ACHN renal, 108%. The growth with CAKI-1 renal was 102%; in the assay on A498 renal, 113%; in the assay on CCRF-CEM leukemia it was 104%; in the assay on MOLT-4 leukemia, 111%; in the assay with RPMI-8226 leukemia it was 118%; in the assay with OVCAR-8 ovarian, 99%. The growth in the assay on OVCAR-5 ovarian was 103%; in the assay on OVCAR-4 ovarian, 110%; with SK-OV-3 ovarian, 101%; with IGROV1 ovarian, 126%; in the assay on OVCAR-3 ovarian, 116%; in the assay on NCI/ADR-RES ovarian, 108%.
Consider `CSc1n(Cc2ccc3ccccc3c2)c(C)c[n+]1Cc1ccc2ccccc2c1`, for which the growth in the assay with SK-MEL-2 melanoma was -25.7% (active); in the assay with EKVX NSCLC, 24.9%; in the assay on SN12C renal it was -2.22% (active); in the assay on UO-31 renal, 72.4%; with TK-10 renal, -9.72% (active); with ACHN renal it was 48%. Further, the growth in the assay with CAKI-1 renal was -22.8% (active); in the assay on A498 renal it was -32.3% (active); with CCRF-CEM leukemia, 1.28% (active); in the assay with MOLT-4 leukemia, 2.39% (active); in the assay on RPMI-8226 leukemia, -38.3% (active); in the assay with OVCAR-8 ovarian it was -3.48% (active). Besides, the growth in the assay with OVCAR-5 ovarian was 6.94% (active); in the assay with OVCAR-4 ovarian it was -7.94% (active); in the assay with SK-OV-3 ovarian, 5.34% (active); in the assay on IGROV1 ovarian it was -55.6% (active); with OVCAR-3 ovarian, -41.9% (active); in the assay on HS 578T breast it was -23.3% (active). Further, in the assay with NCI/ADR-RES ovarian, the growth is 78.4%.
Regarding `O=c1[nH]nc(-c2ccccc2)c2c(-c3ccccc3)onc12`, the growth was 30.7% with SK-MEL-2 melanoma; 25.4% in the assay with EKVX NSCLC; 56.3% with SN12C renal; 16.9% in the assay on UO-31 renal; 62.5% in the assay with TK-10 renal; 47.5% in the assay on ACHN renal. Besides, the growth is 28.7% with CAKI-1 renal; 7.76% (active) with A498 renal; 21.3% in the assay on CCRF-CEM leukemia; 30.2% in the assay with MOLT-4 leukemia; 19.5% with RPMI-8226 leukemia; 54.3% in the assay on OVCAR-8 ovarian. Further, the growth in the assay on OVCAR-5 ovarian was 58.7%; with OVCAR-4 ovarian it was 64.1%; in the assay on SK-OV-3 ovarian it was 15.4%; in the assay with IGROV1 ovarian it was 13.2%; in the assay with OVCAR-3 ovarian, -15.8% (active); in the assay on NCI/ADR-RES ovarian it was 30.4%.
As for `CCN(CCNc1ccc(C)c2sc3ccccc3c(=O)c12)CC(C)(C)O`, the growth in the assay on SK-MEL-2 melanoma is 77.3%; in the assay with EKVX NSCLC, 101%; in the assay with SN12C renal it was 101%; in the assay with UO-31 renal it was 70.2%; in the assay on TK-10 renal, 89.7%; with ACHN renal it was 79.7%. Moreover, the growth was 79% in the assay with CAKI-1 renal; 81% in the assay on A498 renal; 39.9% with CCRF-CEM leukemia; 40% with MOLT-4 leukemia; 13.5% in the assay on RPMI-8226 leukemia; 87.1% with OVCAR-8 ovarian. For the same compound, the growth in the assay with OVCAR-5 ovarian is 79.4%; in the assay with OVCAR-4 ovarian it was 95.7%; in the assay with SK-OV-3 ovarian, 76.3%; in the assay on IGROV1 ovarian it was 79.4%; in the assay with HS 578T breast, 59.5%; with NCI/ADR-RES ovarian, 70.9%.
